Assay results reported in the supplement of paper PMC8285479.
Where a name gives a salt, the structure may show the parent alone. ± gives the standard deviation of the averaged measurements. The full ranking holds about 1,900 compounds; the median of “normalised cell viability (NPI; 0 = phenylarsine oxide control, 1 = DMSO control)” is about 1, and the lowest 2% start at about 0.039. The list comes from a sample in which the lowest values are over-represented; it also holds similar structures and randomly drawn compounds.

Tested on: NCI-H1944
Test: normalised cell viability (NPI; 0 = phenylarsine oxide control, 1 = DMSO control) (fraction of DMSO control); NCI-H1944 is a non-small cell lung cancer line; higher = more viable cells (less compound toxicity)
Settings: 6 days
[1] = glucocorticoid arm: hydrocortisone 2.75 uM co-treatment, compound 1 µM
[2] = glucocorticoid arm: hydrocortisone 2.75 uM co-treatment, compound 5 µM
[3] = glucocorticoid arm: hydrocortisone 2.75 uM pre-treated 2 days and continued, compound 1 µM
[4] = glucocorticoid arm: hydrocortisone 2.75 uM pre-treated 2 days and continued, compound 5 µM
[5] = glucocorticoid arm: vehicle, compound 1 µM
[6] = glucocorticoid arm: vehicle, compound 5 µM
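Note: CTB read-out in 384-well plates, triplicate wells, NPI normalised per plate against 1 µM phenylarsine oxide (0) and 0.1% DMSO (1) controls.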

| Compound | normalised cell viability [1] | normalised cell viability [2] | normalised cell viability [3] | normalised cell viability [4] | normalised cell viability [5] | normalised cell viability [6] |
| --- | --- | --- | --- | --- | --- | --- |
| NS(=O)(=O)c1cc(C(=O)O)c(NCc2ccco2)cc1Cl [Furosemide] | 1.002 ± 0.0076 | 0.9983 ± 0.0029 | 0.999 ± 0.011 | 0.995 ± 0.015 | 0.984 ± 0.002 | 0.9897 ± 0.0047 |
| OCC1OC(n2cnc3c(NCCc4ccccc4)ncnc32)C(O)C1O (stereo unspecified) [N6-2-Phenylethyladenosine] | 1.006 ± 0.0069 | 0.9327 ± 0.0083 | 0.852 ± 0.27 | 1 ± 0.017 | 0.993 ± 0.0062 | 1 ± 0.017 |
| N=C(N)NCCCCNC(=N)N [Arcaine sulfate] | 0.987 ± 0.012 | 0.994 ± 0.033 | 0.993 ± 0.0066 | 1.01 ± 0.038 | 0.987 ± 0.013 | 0.9957 ± 0.0045 |
| C=C1C(=O)O[C@@H](CCC)[C@@H]1C(=O)O [Butyrolactone 3] | 1 ± 0.013 | 1.02 ± 0.015 | 0.998 ± 0.013 | 1.017 ± 0.0082 | 0.996 ± 0.0046 | 1.001 ± 0.0075 |
| COc1ccc(Cn2ccc3ccc(C(=O)NO)cc32)cc1 | 0.959 ± 0.041 | 1.01 ± 0.029 | 0.923 ± 0.12 | 1.04 ± 0.04 | 0.9977 ± 0.004 | 1.002 ± 0.0076 |
| CCN(CC)Cc1ccc2cc(COC(=O)Nc3ccc(C(=O)NO)cc3)ccc2c1 [Givinostat (ITF2357)] | 0.726 ± 0.049 | 0.00151 ± 0.0022 | 1 ± 0.018 | 0.0193 ± 0.0045 | 0.139 ± 0.006 | 0.000221 ± 0.0011 |
| CCN(CC)CCNC(=O)c1ccc(NC(C)=O)cc1 [N-Acetylprocainamide hydrochloride] | 0.9787 ± 0.0049 | 0.974 ± 0.0099 | 0.9943 ± 0.0067 | 0.977 ± 0.027 | 0.9883 ± 0.0038 | 0.9807 ± 0.0087 |
| O=C(/C=C/c1ccc2ccccc2n1)c1ccncc1 | 1.01 ± 0.013 | 1.067 ± 0.0058 | 1.02 ± 0.01 | 1.02 ± 0.015 | 1.01 | 1.01 ± 0.01 |
| NC(Cc1cccc(-c2ccccc2CP(=O)(O)O)c1)C(=O)O (stereo not drawn) [Phenylbenzene-omega-phosphono-alpha-amino acid] | 0.9963 ± 0.0055 | 1.1 ± 0.021 | 1.06 ± 0.087 | 1.04 ± 0.021 | 1.017 ± 0.0058 | 1.03 ± 0.01 |
| CC(C)(C)c1ccc(S(=O)(=O)/C=C/C#N)cc1 | 0.9913 ± 0.008 | 0.41 ± 0.055 | 0.9847 ± 0.007 | 0.9755 ± 0.0021 | 0.972 ± 0.0092 | 0.00936 ± 0.004 |
| Cc1ccc(S(=O)(=O)C=CC#N)cc1 | 0.979 ± 0.013 | 0.976 ± 0.0056 | 0.9813 ± 0.0023 | 0.997 ± 0.023 | 0.988 ± 0.011 | 0.688 ± 0.081 |
| CC(/C=C/c1cccc(Oc2ccc(F)cc2)c1)N(O)C(N)=O (stereo unspecified) | 1.017 ± 0.0058 | 1.07 ± 0.01 | 1.01 ± 0.011 | 1.06 ± 0.014 | 1.02 ± 0.015 | 1.023 ± 0.0058 |
| O=C(O)[C@@H]1C[C@H](C(=O)O)N1 [cis-Azetidine-2,4-dicarboxylic acid] | 0.992 ± 0.0044 | 0.97 ± 0.015 | 0.997 ± 0.012 | 1 | 0.9863 ± 0.0029 | 0.976 ± 0.011 |
| OC[C@H]1NC[C@H](O)[C@@H](O)[C@@H]1O [1-Deoxynojirimycin hydrochloride] | 1.01 ± 0.011 | 0.984 ± 0.025 | 0.995 ± 0.015 | 0.969 ± 0.0066 | 1.003 ± 0.0058 | 0.991 ± 0.013 |
| CN(C)CCC(c1ccc(Cl)cc1)c1ccccn1 (racemic) [(±)-Chlorpheniramine maleate] | 0.9833 ± 0.0025 | 0.985 ± 0.018 | 0.9843 ± 0.0078 | 0.991 ± 0.028 | 0.9727 ± 0.0021 | 0.987 ± 0.0069 |
| OC[C@H]1NC[C@@H](O)[C@@H]1O [1,4-Dideoxy-1,4-imino-D-arabinitol] | 0.9993 ± 0.0011 | 0.9807 ± 0.0015 | 0.997 ± 0.014 | 0.976 ± 0.027 | 1.002 ± 0.007 | 0.992 ± 0.012 |

| Compound | normalised cell viability [1] | normalised cell viability [2] | normalised cell viability [3] | normalised cell viability [4] | normalised cell viability [5] | normalised cell viability [6] |
| --- | --- | --- | --- | --- | --- | --- |
| COc1ccc(-c2ccc3ncc4c(c3c2)n(-c2ccc(N3CCNCC3)c(C(F)(F)F)c2)c(=O)n4C)cn1 | 0.00163 ± 0.00092 | 0.000434 ± 0.00018 | 0.25 ± 0.021 | 0.0016 ± 0.00014 | 0.000974 ± 0.00058 | 0.000275 ± 0.00038 |
| Cn1c(=O)n(-c2ccc(C(C)(C)C#N)cc2)c2c3cc(-c4cnc5ccccc5c4)ccc3ncc21 | 0.421 ± 0.017 | 0.496 ± 0.04 | 0.629 ± 0.0076 | 0.633 ± 0.071 | 0.255 ± 0.013 | 0.408 ± 0.047 |
| c1ccc(C2CN3CCSC3=N2)cc1 (single isomer, unassigned; (-)) [(-)-Tetramisole hydrochloride] | 1.017 ± 0.0058 | 1.01 ± 0.015 | 1.02 ± 0.015 | 1.02 ± 0.015 | 1.02 | 1.02 ± 0.015 |
| O=Nc1c(-c2c(O)[nH]c3cc(Br)ccc23)[nH]c2ccccc12 | 1.15 ± 0.01 | 1.24 ± 0.032 | 1.127 ± 0.011 | 1.16 ± 0.031 | 1.04 ± 0.01 | 1.07 ± 0.01 |
| CCN1CCN(Cc2ccc(Nc3ncc(F)c(-c4cc(F)c5nc(C)n(C(C)C)c5c4)n3)nc2)CC1 | 0.493 ± 0.041 | 0.312 ± 0.06 | 0.528 ± 0.03 | 0.599 ± 0.14 | 0.252 ± 0.028 | 0.000109 ± 0.00093 |
| N=C(NC(=O)c1nc(Cl)c(N)nc1N)Nc1ccccc1 [Phenamil methanesulfonate] | 1.01 ± 0.011 | 1.04 ± 0.025 | 0.894 ± 0.22 | 1.06 ± 0.025 | 1.007 ± 0.0058 | 0.9977 ± 0.004 |
| CCCCOc1c(C(=O)c2c(F)cc(C)cc2F)c[nH]c2nncc1-2 | 0.91 ± 0.018 | 0.988 ± 0.017 | 0.9857 ± 0.0032 | 1.02 ± 0.022 | 0.561 ± 0.04 | 0.861 ± 0.018 |
| Cn1cc(C2=C(c3cn(CCCSC(=N)N)c4ccccc34)C(=O)NC2=O)c2ccccc21 [Ro 31-8220 Mesylate] | 0.998 ± 0.013 | 0.125 ± 0.013 | 0.973 ± 0.036 | 0.297 ± 0.087 | 1.013 ± 0.0058 | 0.0242 ± 0.0022 |
| CN(C)CCCn1cc(C2=C(c3c[nH]c4ccccc34)C(=O)NC2=O)c2ccccc21 | 0.992 ± 0.017 | 1.06 ± 0.011 | 1.01 ± 0.02 | 1.01 ± 0.059 | 1.03 ± 0.011 | 1.05 |
| O=Nc1ccc2oc(=O)ccc2c1 [6-Nitroso-1,2-benzopyrone] | 1.02 ± 0.01 | 1.02 ± 0.015 | 1.027 ± 0.0058 | 0.857 ± 0.29 | 1.013 ± 0.0058 | 1.02 ± 0.01 |
| CN(C)CCC(c1ccc(Br)cc1)c1ccccn1 (single isomer, unassigned; (+)) [(+)-Brompheniramine maleate] | 1.01 ± 0.017 | 1.023 ± 0.0058 | 1.05 ± 0.04 | 1.03 ± 0.021 | 1.006 ± 0.0069 | 1.02 ± 0.011 |
| Nc1ncnc2c1ncn2[C@@H]1O[C@H](COP(=O)(O)CP(=O)(O)OP(=O)([O-])O)[C@@H](O)[C@H]1O.[Li+] [alpha,beta-Methylene adenosine 5'-triphosphate lithium salt] | 1.02 ± 0.011 | 1 ± 0.036 | 1.01 ± 0.014 | 0.992 ± 0.013 | 1.005 ± 0.0081 | 1.02 ± 0.021 |
| Cc1nc(N=Nc2cc(S(=O)(=O)O)c3cc([N+](=O)[O-])cc(S(=O)(=O)O)c3c2)c(COP(=O)(O)O)c(C=O)c1O [PPNDS tetrasodium] | 1.001 ± 0.0085 | 1.01 ± 0.037 | 1.013 ± 0.0058 | 0.857 ± 0.27 | 0.9973 ± 0.0021 | 0.999 ± 0.0098 |
| CC(NC(=O)C(O)c1cc(F)cc(F)c1)C(=O)NC1C(=O)N(C)c2ccccc2-c2ccccc21 (stereo unspecified) | 0.973 ± 0.013 | 0.995 ± 0.017 | 0.977 ± 0.015 | 1.007 ± 0.0058 | 0.9893 ± 0.0038 | 0.9993 ± 0.0011 |
| CO[C@H](C(=O)[C@@H](O)[C@@H](C)O)[C@@H]1Cc2cc3cc(O[C@H]4C[C@@H](O[C@H]5C[C@@H](O)[C@H](O)[C@@H](C)O5)[C@H](O)[C@@H](C)O4)c(C)c(O)c3c(O)c2C(=O)[C@H]1O[C@H]1C[C@@H](O[C@H]2C[C@@H](O[C@H]3C[C@](C)(O)[C@H](O)[C@@H](C)O3)[C@@H](O)[C@@H](C)O2)[C@H](O)[C@@H](C)O1 [Plicamycin] | 0.0675 ± 0.0023 | 0.0276 ± 0.0011 | 0.102 ± 0.0097 | 0.0631 ± 0.0043 | 0.0202 ± 0.0011 | 0.011 ± 0.0021 |
